Results reported in PubChem BioAssay (Tox21).
“And” between values parts separate entries of the source, which are not always exact repeats. Equal values may be shown once. Records with an inconclusive call do not appear. The source made the active and inactive calls. Unless noted, calls come from the whole dose curve; as a rule, active = well fitted curve in the direction sought with a large enough effect in the repeat runs; inconclusive = weak or mixed curves; inactive = no such curve, though single readings can be large; an effect the other way counts as inactive or inconclusive.

What was measured:
[1] = target: Thyrotropin receptor (Homo sapiens) (UniProt P16473); assay: qHTS assay to identify small molecule antagonists of the thyroid stimulating hormone receptor (TSHR) signaling pathway (AID 1259385; calls by dose curve; note: nearly all actives have a fitted effect of over 20% in size)
How it was run: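 TSHR-HEK293 cells were plated and held 18 h at 37C/5% CO2, then given compound plus Ro20-1724 and stimulated with TSH at 1.5 ng/mL final. After 30 min at room temperature, cAMP was detected with cAMP-d2/anti-cAMP-cryptate (1 h) by fluorescence.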

[2] = qHTS assay to identify small molecule agonists of the estrogen receptor alpha (ER-alpha) signaling pathway in the presence of an antagonist - cell viability counter screen (AID 1259386);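 note: series mostly up to about 92 µM; cells exposed to compounds for 22 h at 37 °C before the viability read; nearly all actives have a fitted effect of over 30% in size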
How it was run: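 ICI-182,780 at 10.0nM final accompanies the compound titration (15 concentrations, 22hr, 37C) on VM7Luc4E2 cells. The CellTiter-Fluor fluorescence readout runs in the same wells as the luciferase assay.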

[3] = target: Progesterone receptor (Homo sapiens) (UniProt P06401); assay: qHTS assay to identify small molecule agonists of the progesterone receptor (PR) signaling pathway (AID 1346784; calls by dose curve; note: nearly all actives have a fitted effect of over 30% in size)
How it was run: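 Cells (PR-UAS-bla HEK 293T, GripTite) were plated in assay medium containing 2% charcoal-stripped FBS and incubated 6 hr. Test compounds in DMSO were added for 16 hr at 37C. FRET substrate was then loaded for 2 hr at room temperature before fluorescence reading.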

[4] = target: Progesterone receptor (Homo sapiens) (UniProt P06401); assay: qHTS assay to identify small molecule antagonists of the progesterone receptor (PR) signaling pathway (AID 1346795; active = well fitted inhibition curve with a large enough effect in the signal ratio in the repeat runs, not every such curve was filed as active; the % refers to the signal ratio)
How it was run: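 Antagonist mode: compounds tested against 1 nM (final) promegestone stimulation in HEK293T cells expressing PR-UAS-bla reporter, 16 hr at 37C, 5% CO2; beta-lactamase activity detected via B/G FRET substrate after 2 hr at room temperature.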

[5] = qHTS assay to identify small molecule antagonists of the progesterone receptor (PR) signaling pathway - cell viability counter screen (AID 1346798); note: series mostly up to about 92 µM; nearly all actives have a fitted effect of over 50% in size
How it was run: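 Counter screen for cytotoxicity: viability of PR-UAS-bla HEK293T cells was measured with CellTiter-Glo luminescence following 16 hr compound exposure in the presence of R5020.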

[6] = qHTS assay to identify small molecule agonists of the progesterone receptor (PR) signaling pathway - cell viability counter screen (AID 1346799; calls by dose curve; note: nearly all actives have a fitted effect of over 45% in size)
How it was run: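 Cells (PR-UAS-bla HEK293T) are plated at 3,000/well in 2% charcoal-stripped FBS medium, rested 6 hr, dosed and incubated 16 hr at 37C. CellTiter-Glo is then added and luminescence measured after 30 min at room temperature.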

[7] = qHTS assay to identify small molecule antagonists of the TGF-beta/Smad signaling pathway - cell viability counter screen (AID 1346824); note: nearly all actives have a fitted effect of over 50% in size
How it was run: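 SBE-bla HEK 293T cells were plated overnight at 37 C, then given compounds in DMSO plus TGF-beta1 (added as 0.25 ng/mL solution) for 5 hr. After the bla read, CellTiter-Glo was added to the same wells and luminescence read after 30 min at room temperature.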

[8] = qHTS assay to identify small molecule agonists of the TGF-beta/Smad signaling pathway - cell viability counter screen (AID 1346829); note: top concentration of the series differs between compounds; nearly all actives have a fitted effect of over 45% in size
How it was run: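 SBE-bla HEK 293T cells plated overnight, compound exposure 5 hr at 37 C. Viability read in the same wells by CellTiter-Glo luminescence after 30 min at room temperature, following the beta-lactamase read.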

[9] = qHTS assay to identify small molecule agonists of the TGF-beta/Smad signaling pathway (AID 1346859; active = well fitted activation curve with a large enough effect in the signal ratio in the repeat runs, not every such curve was filed as active; the % refers to the signal ratio; note: series mostly up to about 77 µM)
How it was run: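 Reporter line: HEK 293T with stably integrated SBE-controlled beta-lactamase. Compound exposure lasts 5 hr at 37 C and 5% CO2; substrate loading follows for 2 hr at room temperature, with emission read at 460 and 530 nm.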

[10] = Human pregnane X receptor (PXR) small molecule agonists, qHTS cell viability counter screen (AID 1346977); note: nearly all actives have a fitted effect of over 50% in size
How it was run: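 Cytotoxicity counter screen run in the same wells as the PXR luciferase assay, using PXR-Luc HepG2 cells in charcoal-stripped serum medium. Viability: CellTiter-Fluor fluorescence after 24hr compound treatment.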

[11] = Caspase-3/7 induction in HepG2 cells by small molecules, qHTS assay (AID 1346978); note: nearly all actives have a fitted effect of over 15% in size
How it was run: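 Wild-type HepG2 cells (2,000/well) were settled 5 h at 37 C, 5% CO2, then exposed to compounds in DMSO for 17 h. Caspase-3/7 activity was read by luminescence 30 min after adding Caspase-Glo 3/7 reagent at room temperature.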

[12] = Caspase-3/7 induction in CHO-K1 cells by small molecules, qHTS cell viability counter screen (AID 1346979); note: nearly all actives have a fitted effect of over 35% in size
How it was run: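 Cytotoxicity counter screen run in parallel with the caspase-3/7 assay: CHO-K1 cells, 16hr compound treatment at 37C, then CellTiter-Fluor for 1hr before fluorescence reading.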

[13] = Caspase-3/7 induction in CHO-K1 cells by small molecules, qHTS assay (AID 1346980); note: nearly all actives have a fitted effect of over 15% in size
How it was run: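 Wild-type cells were seeded at 1,500 per well and settled 5 hr at 37 C, 5% CO2, then exposed to DMSO-dissolved compounds for 17 hr. Caspase-Glo 3/7 reagent was added, and luminescence was read after 30min at room temperature.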

[14] = Caspase-3/7 induction in HepG2 cells by small molecules, qHTS cell viability counter screen (AID 1346981); note: series mostly up to about 92 µM; nearly all actives have a fitted effect of over 30% in size
How it was run: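 Multiplexed with the caspase-3/7 assay: HepG2 cells, 16 hr compound treatment, CellTiter-Fluor viability detection by fluorescence.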

[15] = target: Nuclear receptor subfamily 1 group I member 2 (Homo sapiens) (UniProt O75469); assay: Human pregnane X receptor (PXR) small molecule agonists, qHTS assay (AID 1346982); note: nearly all actives have a fitted effect of over 35% in size
How it was run: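 We seeded PXR-Luc HepG2 cells in assay medium containing 5% charcoal-stripped FBS, added compounds 5 hr later, incubated 24 hr, and read luminescence with ONE-Glo reagent.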

[16] = target: Thyrotropin-releasing hormone receptor (Homo sapiens) (UniProt P34981); assay: qHTS assay to identify small molecule antagonists of the thyrotropin-releasing hormone receptor (TRHR) signaling pathway (AID 1346877; active = well fitted inhibition curve with a large enough effect in the repeat runs, not every such curve was filed as active; note: series mostly up to about 51 µM)
How it was run: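 Screening used HEK293 cells engineered with TRHR, with a brief 5 min room-temperature compound exposure preceding addition of TRH to 1 nM. The read-out was kinetic calcium-dye fluorescence, concentration-response from 15 doses in triplicate.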

[17] = target: Thyrotropin-releasing hormone receptor (Homo sapiens) (UniProt P34981); assay: qHTS assay to identify small molecule agonists of the thyrotropin-releasing hormone receptor (TRHR) signaling pathway (AID 1346891; calls by dose curve;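 note: HEK293 cells expressing TRHR with calcium dye readout; series mostly up to about 58 µM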)
How it was run: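 Cells: TRHR-Hek293, seeded and incubated 18 h. Dye loading: 2 h at 37 °C. Compound added from DMSO stock by pin tool. Read-out: kinetic calcium fluorescence over 3 min.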

[18] = target: Nuclear receptor subfamily 1 group I member 2 (Rattus norvegicus) (UniProt Q9R1A7); assay: Rat pregnane X receptor (rPXR) activation by small molecules, qHTS assay (AID 1346983); conditions: rPXR luciferase reporter cells, One-Glo luminescence, 24 h; max activation: hits give high values; note: nearly all actives have a fitted effect of over 20% in size
How it was run: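 Cell-based rPXR luciferase reporter assay, 2,000 cells per well, rested 5hr at 37 C before compound addition in DMSO, then 24 hr at 37 C. One-Glo reagent was added and luminescence read after 30 min at room temperature.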

[19] = target: Nuclear receptor subfamily 1 group I member 2 (Homo sapiens) (UniProt O75469); assay: CYP3A4 induction through human pregnane X receptor (PXR) by small molecules, qHTS assay (AID 1346984); note: nearly all actives have a fitted effect of over 40% in size
How it was run: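 qHTS, concentration-response format: HepG2 DPX-2 line, PXR/CYP3A4-luc. Exposure 24 h, 37C. Substrate Luciferin-IPA 3uM final, 3 h. Detection One-Glo, 30 min RT.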

[20] = target: Nuclear receptor subfamily 1 group I member 2 (Homo sapiens) (UniProt O75469); assay: Human pregnane X receptor (PXR) activation by small molecules, qHTS assay (AID 1346985); note: nearly all actives have a fitted effect of over 40% in size
How it was run: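 DPX-2 cells (HepG2 co-transfected with a PXR response element and a CYP3A4-promoter luciferase construct) were seeded at 2,000 per well, rested 5 hr at 37C, then exposed to DMSO-dissolved compounds for 24 hr. Activation was read as luciferase luminescence.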
% is set by controls: 0 for no effect and ±100 for the full control effect.

Sequence of Thyrotropin receptor (Homo sapiens) (P16473 whole entry, looked up): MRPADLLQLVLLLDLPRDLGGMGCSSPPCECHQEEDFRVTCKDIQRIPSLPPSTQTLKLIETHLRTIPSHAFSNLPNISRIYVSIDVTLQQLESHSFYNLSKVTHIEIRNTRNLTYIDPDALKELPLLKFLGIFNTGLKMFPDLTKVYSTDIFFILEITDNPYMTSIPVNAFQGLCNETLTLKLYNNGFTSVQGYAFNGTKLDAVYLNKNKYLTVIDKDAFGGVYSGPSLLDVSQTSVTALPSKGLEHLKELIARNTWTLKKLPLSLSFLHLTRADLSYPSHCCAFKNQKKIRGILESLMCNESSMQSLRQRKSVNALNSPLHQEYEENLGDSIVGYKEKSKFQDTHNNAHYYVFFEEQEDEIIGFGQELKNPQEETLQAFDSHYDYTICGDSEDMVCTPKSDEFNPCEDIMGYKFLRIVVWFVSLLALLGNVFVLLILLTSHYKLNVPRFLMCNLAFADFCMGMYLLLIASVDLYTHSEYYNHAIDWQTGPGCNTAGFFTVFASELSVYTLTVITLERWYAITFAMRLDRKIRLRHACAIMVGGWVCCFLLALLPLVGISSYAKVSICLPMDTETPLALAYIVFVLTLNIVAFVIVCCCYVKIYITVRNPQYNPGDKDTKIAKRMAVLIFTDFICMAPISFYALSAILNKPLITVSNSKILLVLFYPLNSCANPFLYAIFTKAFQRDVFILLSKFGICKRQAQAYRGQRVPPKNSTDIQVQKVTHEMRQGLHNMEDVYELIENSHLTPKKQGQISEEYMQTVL
Sequence of Nuclear receptor subfamily 1 group I member 2 (Rattus norvegicus) (Q9R1A7 whole entry, looked up): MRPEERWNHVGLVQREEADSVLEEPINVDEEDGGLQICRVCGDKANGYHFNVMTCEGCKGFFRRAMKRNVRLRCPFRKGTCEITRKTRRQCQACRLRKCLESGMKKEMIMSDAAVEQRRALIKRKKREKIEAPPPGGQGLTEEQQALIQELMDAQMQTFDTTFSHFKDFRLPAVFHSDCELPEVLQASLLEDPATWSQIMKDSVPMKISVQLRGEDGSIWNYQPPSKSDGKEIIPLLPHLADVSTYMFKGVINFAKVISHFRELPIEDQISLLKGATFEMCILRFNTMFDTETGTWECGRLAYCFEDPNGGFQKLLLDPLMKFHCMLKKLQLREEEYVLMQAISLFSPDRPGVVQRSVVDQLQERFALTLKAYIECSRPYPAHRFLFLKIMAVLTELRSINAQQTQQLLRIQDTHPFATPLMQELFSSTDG
Sequence of Thyrotropin-releasing hormone receptor (Homo sapiens) (P34981 whole entry, looked up): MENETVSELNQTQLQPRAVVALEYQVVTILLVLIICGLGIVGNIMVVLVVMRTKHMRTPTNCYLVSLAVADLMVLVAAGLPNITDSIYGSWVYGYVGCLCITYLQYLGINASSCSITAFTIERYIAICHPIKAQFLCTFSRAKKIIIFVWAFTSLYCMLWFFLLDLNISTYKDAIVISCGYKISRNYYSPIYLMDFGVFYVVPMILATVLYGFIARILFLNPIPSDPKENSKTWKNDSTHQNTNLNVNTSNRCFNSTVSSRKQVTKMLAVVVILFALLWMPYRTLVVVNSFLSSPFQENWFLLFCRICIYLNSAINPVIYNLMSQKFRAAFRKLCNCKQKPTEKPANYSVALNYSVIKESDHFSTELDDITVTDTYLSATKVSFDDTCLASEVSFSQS
Sequence of Nuclear receptor subfamily 1 group I member 2 (Homo sapiens) (O75469 whole entry, looked up): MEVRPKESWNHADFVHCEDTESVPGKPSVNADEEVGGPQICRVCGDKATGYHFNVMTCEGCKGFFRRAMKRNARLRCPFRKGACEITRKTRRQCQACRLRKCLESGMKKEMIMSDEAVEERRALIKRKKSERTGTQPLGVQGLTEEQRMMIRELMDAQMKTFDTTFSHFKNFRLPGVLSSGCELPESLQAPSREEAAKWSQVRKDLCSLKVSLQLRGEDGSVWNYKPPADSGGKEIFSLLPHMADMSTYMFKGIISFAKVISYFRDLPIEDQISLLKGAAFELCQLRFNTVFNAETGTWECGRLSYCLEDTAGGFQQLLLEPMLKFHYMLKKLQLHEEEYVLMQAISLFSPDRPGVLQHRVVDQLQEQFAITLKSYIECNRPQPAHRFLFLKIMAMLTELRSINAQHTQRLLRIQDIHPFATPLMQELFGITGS
Sequence of Progesterone receptor (Homo sapiens) (P06401 whole entry, looked up): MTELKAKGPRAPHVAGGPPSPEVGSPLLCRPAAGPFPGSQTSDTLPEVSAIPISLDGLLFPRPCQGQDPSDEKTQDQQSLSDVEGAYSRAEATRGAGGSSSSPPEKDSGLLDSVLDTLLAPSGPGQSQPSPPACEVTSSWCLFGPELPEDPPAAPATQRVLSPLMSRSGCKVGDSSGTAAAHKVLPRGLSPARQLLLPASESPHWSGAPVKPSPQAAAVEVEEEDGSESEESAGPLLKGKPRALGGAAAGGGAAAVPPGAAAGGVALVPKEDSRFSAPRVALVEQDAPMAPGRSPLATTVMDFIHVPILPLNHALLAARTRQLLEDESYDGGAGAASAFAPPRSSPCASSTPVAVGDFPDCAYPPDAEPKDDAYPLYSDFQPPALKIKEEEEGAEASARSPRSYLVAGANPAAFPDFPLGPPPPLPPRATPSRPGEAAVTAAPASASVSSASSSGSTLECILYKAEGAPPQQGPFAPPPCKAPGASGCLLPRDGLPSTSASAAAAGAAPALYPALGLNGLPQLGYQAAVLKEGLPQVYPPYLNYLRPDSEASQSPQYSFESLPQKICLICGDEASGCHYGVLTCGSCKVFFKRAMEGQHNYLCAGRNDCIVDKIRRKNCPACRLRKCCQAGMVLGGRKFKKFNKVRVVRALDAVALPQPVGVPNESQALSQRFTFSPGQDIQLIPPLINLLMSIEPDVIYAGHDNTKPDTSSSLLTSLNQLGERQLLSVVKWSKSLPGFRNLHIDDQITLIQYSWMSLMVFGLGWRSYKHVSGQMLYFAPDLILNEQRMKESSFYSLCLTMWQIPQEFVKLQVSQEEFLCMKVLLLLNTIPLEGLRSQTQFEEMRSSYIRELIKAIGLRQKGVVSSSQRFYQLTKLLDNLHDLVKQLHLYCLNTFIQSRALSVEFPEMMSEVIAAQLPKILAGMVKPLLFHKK

OC[C@@H](O)[C@@H](O)[C@H](O)[C@@H](O)CO
inactive: outcome [1] | Potency [2] | Potency [3] | Potency [4] | Potency [5] | Potency [6] | Potency [7] | Potency [8] | outcome [9] | Potency [10] | Potency [11] | Potency [12] | Potency [13] | Potency [14] | Potency [15]

NC(=O)NNc1ccccc1
inactive: outcome [1] | Potency [2] | Potency [3] | Potency [4] | Potency [5] | Potency [6] | Potency [7] | Potency [8] | outcome [16] | Potency [17] | Potency [11] | Potency [12] | Potency [13] | Potency [14] | max activation [18] -0.925% and 0.997%

Cc1ccc(C(=O)O)o1
inactive: outcome [1] | Potency [2] | Potency [3] | Potency [4] | Potency [5] | Potency [6] | Potency [7] | Potency [8] | outcome [9] | Potency [10] | Potency [11] | Potency [12] | Potency [13] | Potency [14] | Potency [15]

c1ccc2ccccc2c1
inactive: outcome [1] | Potency [2] | Potency [3] | Potency [4] | Potency [5] | Potency [6] | Potency [7] | Potency [8] | outcome [9] | Potency [17] | Potency [11] | Potency [12] | Potency [13] | Potency [14] | max activation [18] -0.655% | outcome [19] | outcome [20]

Clc1ccc(Cl)c(Cl)c1Cl
inactive: outcome [1] | Potency [2] | Potency [3] | Potency [4] | Potency [5] | Potency [6] | Potency [7] | Potency [8] | outcome [16] | Potency [17] | Potency [10] | Potency [11] | Potency [12] | Potency [13] | Potency [14] | Potency [15]

COCC(C)O (stereo not given)
inactive: outcome [1] | Potency [2] | Potency [3] | Potency [4] | Potency [5] | Potency [6] | Potency [7] | Potency [8] | outcome [16] | Potency [17] | Potency [10] | Potency [11] | Potency [12] | Potency [13] | Potency [14]

NCCNCCNCCNCCN
inactive: outcome [1] | Potency [2] | Potency [3] | Potency [4] | Potency [5] | Potency [6] | Potency [7] | Potency [8] | outcome [9] | Potency [11] | Potency [12] | Potency [13] | Potency [14] | Potency [15] | max activation [18] -4.35% | outcome [19] | outcome [20]
